Most compounds without a hit are left out; they make up all but 16% or so of the library.
TDP1 block: qHTS Assay for Inhibitors of Tyrosyl-DNA Phosphodiesterase (TDP1). Tyrosyl-DNA phosphodiesterase 1 (Homo sapiens), Q9NUW8. recombinant TDP1, AlphaScreen DNA substrate cleavage. Potency, µM (series often up to 130 µM), for inactives: top-dose activity change, negative = inhibition, actives largely listed as inhibitors. 0.28% of 350,000 active. AID 485290, 2010; note: potency is the fitted concentration of half-maximal effect; % is set by controls: 0 for no effect and ±100 for the full control effect; nearly all actives have a fitted effect of over 40% in size
Target sequence (Q9NUW8 whole entry, looked up): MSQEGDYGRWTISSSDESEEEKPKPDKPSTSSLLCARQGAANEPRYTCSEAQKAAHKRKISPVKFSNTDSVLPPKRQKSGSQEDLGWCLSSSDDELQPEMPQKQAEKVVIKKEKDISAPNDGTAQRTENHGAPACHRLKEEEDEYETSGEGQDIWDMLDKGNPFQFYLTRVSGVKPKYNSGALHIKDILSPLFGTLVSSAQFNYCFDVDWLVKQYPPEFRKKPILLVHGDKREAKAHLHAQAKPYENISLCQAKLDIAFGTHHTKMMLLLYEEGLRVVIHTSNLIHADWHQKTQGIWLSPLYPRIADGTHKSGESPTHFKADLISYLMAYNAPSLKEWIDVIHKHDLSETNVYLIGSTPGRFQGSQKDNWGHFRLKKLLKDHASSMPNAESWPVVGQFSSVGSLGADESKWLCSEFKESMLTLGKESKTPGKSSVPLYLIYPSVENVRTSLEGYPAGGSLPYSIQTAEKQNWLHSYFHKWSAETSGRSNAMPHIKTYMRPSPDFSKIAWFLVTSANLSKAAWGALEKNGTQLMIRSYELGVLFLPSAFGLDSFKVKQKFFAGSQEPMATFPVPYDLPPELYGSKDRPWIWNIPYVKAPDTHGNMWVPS
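Recombinant human Tdp1 (E. coli-expressed, 1 nM final) preincubated with compounds 15 min at room temperature, then 5'-biotin/3'-phosphotyrosine-FITC DNA substrate (15 nM final) added for 5 min. AlphaScreen beads (10 ug/ml final) added 10 min; cleavage lowers signal.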
TDP1 cell noCPT: qHTS for Inhibitors of human tyrosyl-DNA phosphodiesterase 1 (TDP1): qHTS in cells in absence of CPT; DT40 Tdp1-/- hTDP1 cells, no CPT, ATP luminescence, 48 h; Potency, µM (top dose mostly 46.2 µM), for the others: top-dose activity change, negative = growth inhibition, most hits filed as inhibitors; AID 686978, 2013; 15% of 420,000 active; note: potency is the fitted concentration of half-maximal effect; % is set by controls: 0 for no effect and ±100 for the full control effect; nearly all actives have a fitted effect of over 55% in size
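Seeded 400 DT40-hTDP1 cells/well (vehicle DMSO, no 20 nM CPT); pinned compounds; ≥48 hr at 37 °C; CellTiter-Glo luminescence as viability measure.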
TDP1 cell CPT: qHTS for Inhibitors of human tyrosyl-DNA phosphodiesterase 1 (TDP1): qHTS in cells in presence of CPT. chicken DT40 Tdp1-/-;hTDP1 cells + 20 nM CPT, ATP luminescence, 48 h. Potency, µM (titrated, usually from 46.2 µM), without a hit: top-dose activity change, negative = growth inhibition, hits mostly inhibitors. 12% of 420,000 active. AID 686979, 2013; note: potency is the fitted concentration of half-maximal effect; % is set by controls: 0 for no effect and ±100 for the full control effect; nearly all actives have a fitted effect of over 55% in size
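Chicken DT40 Tdp1-/- cells stably complemented with human TDP1 were seeded at 400 cells/well in medium containing 20 nM camptothecin, exposed to pin-transferred compounds, and grown at 37 °C for at least 48 hr. Viability was read as ATP luminescence.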
uPA generation: qHTS for Inhibitors of Cell Surface uPA Generation; cell surface uPA generation assay, qHTS; Potency, µM (titrated, usually from 38.3 µM), without a hit: top-dose activity change, negative = inhibition, actives largely listed as inhibitors; 0.31% of 330,000 active; AID 540303, 2011; active = well fitted inhibition curve with a large enough effect; inconclusive = small, poorly fitted or top-dose-only effect; inactive = no such curve, though single readings can be large or run the other way; tested in mouse RAW 264.7 cells; note: potency is the fitted concentration of half-maximal effect; % is set by controls: 0 for no effect and ±100 for the full control effect; nearly all actives have a fitted effect of over 55% in size
miR-21 reporter: qHTS Assay for Modulators of miRNAs and/orActivators of miR-21; 340,000 tested, under 10 active; HeLa miR-21 FLuc reporter, luciferase, 48 h; Potency, µM (doses to about 38.3 µM), for inactives: at the top dose activity change, positive = activation, usual class: activators;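 note: % of control where 0% means no effect; miR-21 action dims this reporter so a rising signal means less miR-21 action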
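Using DMEM plus 10% FBS, HeLa miR-21-FLuc cells are incubated with test compounds (final up to about 40uM) for 48 hours; firefly luciferase signal is then imaged following reagent-mediated lysis.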
Starred values were filed as active, the others as inactive; ? = inconclusive; nt = no result shown; [ ] = remark or other dose. Unless noted, calls come from the whole dose curve; as a rule, active = well fitted curve in the direction sought with a large enough effect; inconclusive = small, poorly fitted or top-dose-only effect, or another doubt; inactive = no such curve, though single readings can be large; an effect the other way counts as inactive or inconclusive.

SMILES | TDP1 block | TDP1 cell noCPT | TDP1 cell CPT | uPA generation | miR-21 reporter
Cc1nc(-c2ccncc2)nc(NCCNc2ccc(C(F)(F)F)cn2)c1Cl | nt | ? | -7% | 3% | 3%
O=C(c1cccc(S(=O)(=O)N2CCOCC2)c1)N(CCO)Cc1ccccc1 | 4% | 0% | -23% | 5% | 0%
CCc1ccc(OCCOCCN2CCN(C)CC2)cc1 | nt | ? | -16% | 0% | -3%
Cc1ccc(S(=O)(=O)N2CCSC2C(=O)O)cc1 (stereo not drawn) | 3% | 2% | 3% | -3% | -1%
Nc1ccc2c(c1)-c1ccc(F)cc1C2=O | nt | ? | ? | 8% | nt
CCCCCNc1nc(N2CCCC2)c2c(c1C#N)CCN(C)C2 | 8% | 23µM* | 23µM* | -5% | -10%
COc1cc(C(=S)N2CCOCC2)cc(OC)c1OS(=O)(=O)c1ccc(Cl)cc1 | nt | ? | ? | -12% | -4%
COc1cc(C(CC(=O)NCc2ccc(F)cc2)N2Cc3ccccc3C2=O)cc(OC)c1OC (stereo not drawn) | 0% | 16µM* | ? | nt | 7%
CC1CC(C)CN(C(=O)c2ccc(S(=O)(=O)N3CCCC3)cc2)C1 (stereo not drawn) | 2% | -26% | -23% | -8% | -7%
Cc1cccc(C)c1NC(=O)C(CCc1ccccc1)n1c(=O)c(-c2ccccc2)nc2ccccc21 (stereo not drawn) | nt | 4.1µM* | 3.3µM* | nt | nt
COc1ccc(NC2CC(=O)N(CCc3ccccc3)C2=O)cc1 (stereo not drawn) | 8% | -30% | 6% | -1% | -11%
Cc1ccc(/C=C2/Sc3ccc(C(=O)N4CCN(C)CC4)cc3NC2=O)cc1 | 7% | ? | 23µM* | 8% | -7%
O=C(NCCc1c[nH]c2ccccc12)C(=O)Nc1ccccc1 | 8% | ? | -25% | ? | -30%
COc1cccc(OC)c1C(=O)Nc1ccc(Br)c(C(=O)c2ccccc2)c1 | 7% | 16µM* | ? | -6% | 19%
Cc1ccc(C(=O)Nc2ccccc2N2CCCCC2)o1 | 5% | ? | 26µM* | -2% | 7%
CCOC(=O)c1sc(NC(=O)CN2C(=O)NC3(CC(C)CC(C)(C)C3)C2=O)cc1C (stereo not drawn) | -5% | 18µM* | ? | -9% | nt
Cc1cccc(NC(=O)c2sc3nc4c(cc3c2N)CN(C(C)C)CC4)c1 | 9% | ? | 21µM* | nt | 22%
O=C(CC1SC(=O)N(c2ccccc2)C1=O)Nc1ccc(Cl)cc1 (stereo not drawn) | 3% | 21µM* | 7.3µM* | -2% | -36%
COc1ccc(C(C)NC(=O)c2cccc([N+](=O)[O-])c2)cc1OC (stereo not drawn) | 3% | 0% | -4% | 2% | -7%
CCN(CC)S(=O)(=O)c1cc(NC(=O)COc2ccc(C#N)cc2OC)ccc1C | 8% | 23µM* | 21µM* | -5% | -2%
O=C(O)c1cc(-c2cccs2)nn1-c1ccccc1 | -2% | 1% | -12% | 2% | -5%
Cc1ccc(C2CC(=O)Nc3cc4c(cc32)OCCO4)cc1Br (stereo not drawn) | 5% | 16µM* | 18µM* | nt | 8%
COc1ccc(S(=O)(=O)Nc2ccccc2C(=O)OC2CCCN(C)C2)cc1OC (stereo not drawn) | 4% | -13% | -10% | -2% | 1%
CC(C)(C)OC(=O)N1CCC(NC(=O)c2ncn(Cc3ccccc3)c2C(=O)NC2CCN(C(=O)OC(C)(C)C)CC2)CC1 | 3% | ? | 23µM* | -25% | nt
COc1cccc2c(=O)n(CC(=O)NCCc3ccccc3)ccc12 | 6% | 26% | -5% | -2% | 5%
SMILES | TDP1 block | TDP1 cell noCPT | TDP1 cell CPT | uPA generation | miR-21 reporter
O=C(c1cccc(S(=O)(=O)N2CCOCC2)c1)N1CCCc2ccccc21 | 0% | -13% | -23% | 1% | -4%
O=C(COc1ccc(/C=N/NC(=O)CSCc2ccc([N+](=O)[O-])cc2)cc1)NCc1ccco1 | 8% | ? | ? | -4% | 25%
CCOC(=O)Cn1nnnc1CN(Cc1cccs1)Cc1cc2cc(C)cc(C)c2[nH]c1=O | 5% | 15µM* | 21µM* | nt | 0%
O=C(c1ccc(-c2ccccc2Cl)o1)N1CCCCCCC1 | nt | 23µM* | ? | -10% | nt
COC(=O)c1c(C)noc1-c1cc(C)on1 | 7% | -3% | 5% | -3% | -4%
O=[N+]([O-])c1ccc(-c2nc3ccc([N+](=O)[O-])cc3[nH]2)cc1 | 4% | 9.2µM* | 13µM* | -2% | -38%
COc1ccccc1C(=O)CSc1ccccn1 | -3% | -15% | 6% | -7% | -57%
COCCn1c(=O)[nH]c2cc(C(=O)N3CCN(c4ccc(Cl)cc4)CC3)ccc2c1=O | 0% | 6.5µM* | 5.8µM* | 1% | ?
Cc1ccc(NC(=O)C(C)OC(=O)c2cc(=O)[nH]c3ccccc23)cc1S(=O)(=O)N1CCOCC1 (stereo not drawn) | nt | 8% | 2% | -3% | nt
Cc1cccc2c(C(=O)n3cccn3)cc(-c3ccccc3Cl)nc12 | -2% | ? | ? | 6% | -4%
CCOc1ccc(NC(=O)c2c(Nc3ccccc3C)sc(C(=O)c3ccccc3)c2N)cc1 | 14% | 12µM* | ? | nt | ?
O=C(N/N=C/c1ccc([N+](=O)[O-])o1)c1cc(-c2ccc(-c3ccccc3)cc2)nc2ccccc12 | -2% | 0.46µM* | 4.1µM* | -17% | 20%
Cc1ccc(NS(=O)(=O)c2ccc3[nH]c4c(c3c2)CCCCCC4)cc1Cl | 8% | ? | ? | nt | 5%
CC(C)COc1ccc(C(=O)Nc2ccc(SC(F)F)cc2)cc1 | 3% | -25% | -25% | -11% | -53%
CC1CCCC(NC(=O)C2CCN(S(=O)(=O)N3CCC4(CC3)OCCO4)CC2)C1C (stereo not drawn) | 4% | ? | -27% | 2% | -1%
C=CCn1c(SCC(=O)c2cccs2)nnc1-c1cccc(OC)c1 | 7% | -25% | -13% | -9% | -12%
COc1ccc(Nc2nc(C(C)(C)C)nc3c2nnn3Cc2ccccc2Cl)cc1OC | nt | 15µM* | 18µM* | 6% | nt
O=C(NCCc1ccc(F)cc1)N[C@@H](Cc1ccccc1)C(=O)O | nt | 4% | 3% | -23% | -2%
COc1ccc(N2CC(C(=O)N/N=C/c3c[nH]c4ccccc34)CC2=O)cc1 (stereo not drawn) | 5% | -11% | 14% | 1% | -1%
O=c1c2ccccc2ncn1Cc1ccco1 | 4% | -7% | -25% | 3% | -6%
